The record followed here is PubChem BioAssay AID1963315 (National Center for Advancing Translational Sciences (NCATS), 2024).

Records with an inconclusive call do not appear. Where a call stands in place of a potency, no number is given. The source made the active and inactive calls. Calls come from the whole dose curve.

Sequence of Tyrosine-protein kinase ABL1 (Homo sapiens) (P00519 whole entry, looked up): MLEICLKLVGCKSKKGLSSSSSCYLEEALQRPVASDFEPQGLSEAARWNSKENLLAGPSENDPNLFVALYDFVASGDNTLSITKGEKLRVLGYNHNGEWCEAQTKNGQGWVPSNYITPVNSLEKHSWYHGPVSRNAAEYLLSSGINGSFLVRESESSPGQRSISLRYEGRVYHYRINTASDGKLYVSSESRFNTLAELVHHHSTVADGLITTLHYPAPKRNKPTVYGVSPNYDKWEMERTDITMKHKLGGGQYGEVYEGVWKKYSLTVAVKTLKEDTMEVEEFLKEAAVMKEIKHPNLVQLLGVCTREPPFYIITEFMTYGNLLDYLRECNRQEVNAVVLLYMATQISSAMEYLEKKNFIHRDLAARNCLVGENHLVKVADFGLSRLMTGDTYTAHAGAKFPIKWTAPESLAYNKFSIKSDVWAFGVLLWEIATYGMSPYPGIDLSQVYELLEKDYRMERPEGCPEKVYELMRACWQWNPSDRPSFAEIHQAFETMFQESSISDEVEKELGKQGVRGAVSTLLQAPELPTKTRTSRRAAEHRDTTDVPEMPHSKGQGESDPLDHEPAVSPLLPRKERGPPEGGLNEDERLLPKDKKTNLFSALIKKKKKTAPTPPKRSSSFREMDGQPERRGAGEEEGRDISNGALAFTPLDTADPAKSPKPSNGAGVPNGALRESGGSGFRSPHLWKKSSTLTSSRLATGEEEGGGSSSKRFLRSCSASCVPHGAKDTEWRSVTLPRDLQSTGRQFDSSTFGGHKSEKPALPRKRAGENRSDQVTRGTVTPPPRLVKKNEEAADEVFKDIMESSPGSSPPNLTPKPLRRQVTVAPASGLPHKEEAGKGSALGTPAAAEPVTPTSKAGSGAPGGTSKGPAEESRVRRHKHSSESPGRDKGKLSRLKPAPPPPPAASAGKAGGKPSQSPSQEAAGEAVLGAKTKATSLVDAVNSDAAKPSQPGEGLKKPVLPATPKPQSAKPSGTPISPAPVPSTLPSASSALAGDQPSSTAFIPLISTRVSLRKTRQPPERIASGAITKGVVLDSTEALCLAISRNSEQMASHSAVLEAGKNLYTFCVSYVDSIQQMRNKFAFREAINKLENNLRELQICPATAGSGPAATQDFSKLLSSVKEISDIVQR

The target of this test is Tyrosine-protein kinase ABL1 (Homo sapiens) (UniProt P00519). Briefly: ABL1 kinase (ABL1-N-HiBiT) SDR gain of signal screen. The conditions noted are these: Purified ABL1-N-HiBiT enzyme, Nano-Glo HiBiT luminescence, 30 min compound incubation; series mostly up to 32.9 µM. The text has this: National Center for Advancing Translational Sciences (NCATS),
National Institute of Health (NIH), Maryland
Discovery and optimization of novel protein-binding ligands underlies many of the methods and applications of biology, drug discovery, clinical diagnostics, and environmental toxicology. Assays for detecting the interaction of, for example, a molecule with a macromolecular target also referred to here as the target of interest (TOI) is dependent on a compatible output technology. Depending on the nature and knowledge surrounding the TOI, whether a receptor, enzyme, regulatory subunit or scaffold, or a sequence-defined nucleic acid folded into a complex tertiary structure, assay strategies can vary widely.
Here we exploit ligand-biased changes in the structural dynamics of the target protein to control reporter alpha complementation allowing a non-competitive, non-functional, non-separation measure of ligand-target interaction.
Secondly, we show the specificity and sensitivity of the SDR for the Abelson tyrosine kinase (ABL1) compared to the serine/threonine protein kinase A, using an enriched chemical library of 128 compounds selected, in part, for activity annotated with ABL1 kinase activity using the Pharos database (3).
(1) A. S. Dixon et al., NanoLuc Complementation Reporter Optimized for Accurate Measurement of Protein Interactions in Cells. ACS Chem Biol 11, 400-408 (2016).
Chemistry & Biology, 19, 1060 - 1072 (2012).
(3) K. J. Kelleher et al., Pharos 2023: an integrated resource for the understudied human proteome. Nucleic Acids Res 51, D1405-D1416 (2023).
PROTOCOL TABLE (as described by Inglese J, Shamu CE and Guy RK. 2007)
SEQUENCE No. (e.g., 1, 2, 3, etc.); […] (e.g., C. elegans, Compounds, Incubation, Read, etc.); VALUE and DESCRIPTION.
1. Reagent. Dispense 4 uL ABL1-N-HiBiT enzyme per well at a final enzyme concentration of 10 nM in buffer without ATP (SDR assay) into columns 2-48 of four replicate Greiner 1536-well white, solid bottom high base, medium plates per assay. Dispense respective buffer without enzyme at 4 uL/well in column 1 of assay plates using BioRaptr 2.
2. Compounds. Library compounds added at 23 nL/well by pin transfer. DMSO neutral control and imatinib positive control added at 25 nL/well, transfer by Mosquito dispenser.
3. Incubation. Incubate enzyme and compounds at room temperature for 30 min, protected from light.
4. Reagent. (SDR assay) Add 3 uL/well of Nano-Glo HiBiT reagent (Promega) to assay plates with or without ATP.
5. Incubation. (SDR assay) Incubate enzyme solution and HiBiT reagent at room temperature for 10 min, protect from light.
6. Detector. (SDR assay) Luminescence measured using CCD-based camera (ViewLux) with settings as follows: Exposure, 1 sec; Gain, High; Speed, Slow; Binning, 2X.
Inglese J, Shamu CE and Guy RK, Reporting data from high throughput screening of small molecule libraries, Nature Chemical Biology, 2007, 3(8): 438-441. doi.org/10.1038/nchembio0807-438.
Consider `Cc1[nH]nc2ccc(-c3cncc(OC[C@@H](N)Cc4c[nH]c5ccccc45)c3)cc12`, for which the Potency entry was “inactive”.

Turning to `C/C(O)=C(\C#N)C(=O)Nc1cc(Br)ccc1Br`, the Potency result is “inactive”. For `CCNC(=O)C[C@@H]1N=C(c2ccc(Cl)cc2)c2cc(OC)ccc2-n2c(C)nnc21`, the Potency result is “inactive”. Turning to `O=[N+]([O-])O[C@H]1CO[C@H]2[C@@H]1OC[C@H]2O[N+](=O)[O-]`, the Potency result is “inactive”. With `O=C(NCCCNc1nc(Nc2ccc(N3CCOCC3)cc2)ncc1C1CC1)C1CCC1` the entry was “inactive”; with `N#Cc1cn([C@@H]2O[C@H](CO)[C@H](O)[C@@H]2O)c2ncnc(N)c12`, 6.05 µM (active).
